About 79,000 compounds went through this panel and 15% of them were active in at least one assay; those are over-represented in the sample as a whole. Unmarked numbers belong to inactive results. Active and inactive are the calls of the source. No stated cut-off is given here; in the data, active means growth inhibition above about 70%; inactive means the rest.

The first experiment can be described thus: NCI Yeast Anticancer Drug Screen. Data for the cln2 rad14 strain (AID 165).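 Further: 0% = growth equal to vehicle treated cultures.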 Conditions: S. cerevisiae cln2 rad14 strain, at 5.0 µM (retest, dose inferred, filed as 0.5), hits give high values. The procedure, abridged:
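Readout is yeast growth inhibition versus vehicle-treated controls, using a strain with cln2 and rad14 alterations exposed to compound.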
As for `CCC(c1ccc(OC)cc1)C(O)(CC)c1ccc(OC)cc1` (stereo not given), the growth inhibition is -10%.

In the case of `Cc1c(Cl)c(S(N)(=O)=O)cc2c1NC=NS2(=O)=O`, the growth inhibition is 7%.

As for `CCCCCCCCNc1ncnc2c1cnn2C`, the growth inhibition is -9%.

Turning to `Cc1cc(N)c(C)c2c1[nH]c1ccc(Br)cc12`, the growth inhibition is -4%.

For `C(=C\c1cnnc2ccccc12)/c1ccco1`, the growth inhibition was 2%.

Regarding `Cc1cc(N(CCCCl)CCCCl)ccc1C=Nc1cccc(Cl)c1`, the growth inhibition was 3%.

As to `CCC[CH2][Sn]([CH2]CCC)([O]C(=O)c1cc(F)ccc1F)[O]C(=O)c1cc(F)ccc1F`, the growth inhibition is 13%.

Regarding `O=[N+]([O-])c1ccc(N2N=NC(CN3CCOCC3)C2N2CCOCC2)cc1` (stereo not given), the growth inhibition was 0%.

Turning to `O=CC(I)=C(c1ccccc1)c1ccccc1`, the growth inhibition was 4%.

Regarding `CCC/C(=N\O)S(=O)(=O)c1ccc(NN=O)nc1`, the growth inhibition is -31%.

Consider `COc1cc(Cc2n[nH]c(=S)n2-c2ccccc2)c(S(N)(=O)=O)cc1OC`, for which the growth inhibition was 0%.

`CC(=O)Nc1ccc(C(C)(C)c2ccc(C)cc2)cc1`: the growth inhibition was 2%.

With `CC(C)=NOc1ccc([N+](=O)[O-])cc1[N+](=O)[O-]`, the growth inhibition is 2%.

Take `CC(=O)Nc1ccc2c(c1)C(S)c1ccccc1-2` (stereo not given): the growth inhibition was -70%.

In the case of `CCN1CC(=O)N(C)C1=S`, the growth inhibition was 20%.

For `[O-][n+]1c(-c2ccccc2)c(Cl)c(-c2ccccc2)n1O`, the growth inhibition is 0%.

Take `CCCCCCCCCCCCCCCCN(C)c1ccc(S(=O)(=O)O)cc1[N+](=O)[O-]`: the growth inhibition was 24%.

As to `Cc1ccc2c(c1)-c1c(c3c(c4c1-c1cc(C)ccc1CC4)C(=O)OC3=O)CC2`, the growth inhibition was 14%.

`C[N+](C)(CCO)Cc1ccccc1`: the growth inhibition is -1%.

Turning to `CCOC(=O)C(C)(C)Oc1ccc2c(=O)cc(-c3ccccc3)oc2c1`, the growth inhibition was 6%.

In the case of `CS(=O)c1cc(=O)c2ccccc2s1` (stereo not given), the growth inhibition was 10%.

For `COC(=O)c1c[nH]c2ccc(Br)cc12`, the growth inhibition is -9%.

Take `CCCCN1C(=O)C(=O)N(c2ccccc2)C1=O`: the growth inhibition was -29%.

Regarding `Cc1cc(N)c2cc(OCCOc3ccc4nc(C)cc(N)c4c3)ccc2n1`, the growth inhibition is 71% (active).

For `Cc1c2c(c(C)c3c4c(oc13)CCCC4)C=NCC2`, the growth inhibition is -46%.

Consider `CCCC(c1ccc(O)cc1)c1ccc(O)cc1`, for which the growth inhibition was 12%.

With `CC(C)=NNc1ncnc2nc[nH]c12`, the growth inhibition is 4%.

Turning to `Clc1ccc(C2=Nc3ccccc3SC(c3ccc(Cl)c(Cl)c3)C2)c(Cl)c1` (stereo not given), the growth inhibition was 10%.

`N#Cc1c(Cl)nsc1-c1ccc([N+](=O)[O-])cc1`: the growth inhibition was 27%.

For `C=CCSc1nc2ccccc2c(=O)n1Cc1ccco1`, the growth inhibition was 27%.

As to `COC(=O)CSc1nc2[nH]c(SC)c(C(N)=O)c2c(=O)n1-c1ccccc1`, the growth inhibition was -5%.

Regarding `Cc1cc2oc3c(ccc(=O)n3C)c(=O)c2c(C)c1Cl`, the growth inhibition is 20%.

For `CC(=O)SC1C(=O)N(C)C(SC(C)=O)C(=O)N1C` (stereo not given), the growth inhibition was -1%.

Turning to `CCCCCCCCCCCCCCCCOCC(Cl)COP(=O)(O)OP(=O)(O)OCC1OC(n2cc(C)c(=O)[nH]c2=O)CC1O` (stereo not given), the growth inhibition was 22%.

For the compound `CCCCCCCCCCNC(=O)CBr`, the growth inhibition was 5%.

For `O=Cc1c(Cn2ccnc2)c2cc([N+](=O)[O-])ccc2n1Cc1ccccc1`, the growth inhibition was -2%.

As for `C=C(C)C1CC2=C(O1)C(=O)c1ccccc1C2=O` (stereo not given), the growth inhibition is -9%.

In the case of `CC(C)C1=CC2=CCC3C(C)(C(=O)O)CCCC3(C)C2CC1` (stereo not given) (tested in a mixture with another compound), the growth inhibition is -17%.

As for `ClCC1CSC2(CCCCC2)O1` (stereo not given), the growth inhibition was 15%.

As for `Oc1cccc2ccc(SSc3ccc4cccc(O)c4n3)nc12`, the growth inhibition was 85% (active).

Staying with this experiment, now noted: S. cerevisiae cln2 rad14 strain, at 50.0 µM (retest, dose inferred, filed as 5.0), hits give high values.
In the case of `CCC(c1ccc(OC)cc1)C(O)(CC)c1ccc(OC)cc1` (stereo not given), the growth inhibition is 99% (active).

`Cc1c(Cl)c(S(N)(=O)=O)cc2c1NC=NS2(=O)=O`: the growth inhibition was 9%.

Regarding `CCCCCCCCNc1ncnc2c1cnn2C`, the growth inhibition was 61%.

On to `Cc1cc(N)c(C)c2c1[nH]c1ccc(Br)cc12`, for which the growth inhibition was 58%.

As to `C(=C\c1cnnc2ccccc12)/c1ccco1`, the growth inhibition was 31%.

In the case of `Cc1cc(N(CCCCl)CCCCl)ccc1C=Nc1cccc(Cl)c1`, the growth inhibition is -2%.

Turning to `CCC[CH2][Sn]([CH2]CCC)([O]C(=O)c1cc(F)ccc1F)[O]C(=O)c1cc(F)ccc1F`, the growth inhibition was 13%.

As for `O=[N+]([O-])c1ccc(N2N=NC(CN3CCOCC3)C2N2CCOCC2)cc1` (stereo not given), the growth inhibition is 28%.

As to `O=CC(I)=C(c1ccccc1)c1ccccc1`, the growth inhibition was 4%.

As for `CCC/C(=N\O)S(=O)(=O)c1ccc(NN=O)nc1`, the growth inhibition is -13%.

`COc1cc(Cc2n[nH]c(=S)n2-c2ccccc2)c(S(N)(=O)=O)cc1OC`: the growth inhibition is 4%.

`CC(=O)Nc1ccc(C(C)(C)c2ccc(C)cc2)cc1`: the growth inhibition was 96% (active).

As for `CC(C)=NOc1ccc([N+](=O)[O-])cc1[N+](=O)[O-]`, the growth inhibition is 48%.

Consider `CC(=O)Nc1ccc2c(c1)C(S)c1ccccc1-2` (stereo not given), for which the growth inhibition is 18%.

On to `CCN1CC(=O)N(C)C1=S`, for which the growth inhibition was 39%.

`[O-][n+]1c(-c2ccccc2)c(Cl)c(-c2ccccc2)n1O`: the growth inhibition was 53%.

With `CCCCCCCCCCCCCCCCN(C)c1ccc(S(=O)(=O)O)cc1[N+](=O)[O-]`, the growth inhibition was 48%.

For `Cc1ccc2c(c1)-c1c(c3c(c4c1-c1cc(C)ccc1CC4)C(=O)OC3=O)CC2`, the growth inhibition is 41%.

Take `C[N+](C)(CCO)Cc1ccccc1`: the growth inhibition was 2%.

For `CCOC(=O)C(C)(C)Oc1ccc2c(=O)cc(-c3ccccc3)oc2c1`, the growth inhibition was 96% (active).

Regarding `CS(=O)c1cc(=O)c2ccccc2s1` (stereo not given), the growth inhibition was 60%.

Turning to `COC(=O)c1c[nH]c2ccc(Br)cc12`, the growth inhibition is -20%.

For `CCCCN1C(=O)C(=O)N(c2ccccc2)C1=O`, the growth inhibition is -17%.

`Cc1cc(N)c2cc(OCCOc3ccc4nc(C)cc(N)c4c3)ccc2n1`: the growth inhibition is 92% (active).

Regarding `Cc1c2c(c(C)c3c4c(oc13)CCCC4)C=NCC2`, the growth inhibition is 26%.

For the compound `CCCC(c1ccc(O)cc1)c1ccc(O)cc1`, the growth inhibition was 96% (active).

With `CC(C)=NNc1ncnc2nc[nH]c12`, the growth inhibition was -3%.

In the case of `Clc1ccc(C2=Nc3ccccc3SC(c3ccc(Cl)c(Cl)c3)C2)c(Cl)c1` (stereo not given), the growth inhibition was 10%.

`N#Cc1c(Cl)nsc1-c1ccc([N+](=O)[O-])cc1`: the growth inhibition was 59%.

Regarding `C=CCSc1nc2ccccc2c(=O)n1Cc1ccco1`, the growth inhibition was 26%.

For `COC(=O)CSc1nc2[nH]c(SC)c(C(N)=O)c2c(=O)n1-c1ccccc1`, the growth inhibition was 3%.

For the compound `Cc1cc2oc3c(ccc(=O)n3C)c(=O)c2c(C)c1Cl`, the growth inhibition is 13%.

As to `CC(=O)SC1C(=O)N(C)C(SC(C)=O)C(=O)N1C` (stereo not given), the growth inhibition is 0%.

On to `CCCCCCCCCCCCCCCCOCC(Cl)COP(=O)(O)OP(=O)(O)OCC1OC(n2cc(C)c(=O)[nH]c2=O)CC1O` (stereo not given), for which the growth inhibition is 85% (active).

Turning to `CCCCCCCCCCNC(=O)CBr`, the growth inhibition was 100% (active).

In the case of `O=Cc1c(Cn2ccnc2)c2cc([N+](=O)[O-])ccc2n1Cc1ccccc1`, the growth inhibition was -17%.

For `C=C(C)C1CC2=C(O1)C(=O)c1ccccc1C2=O` (stereo not given), the growth inhibition was 37%.

Consider `CC(C)C1=CC2=CCC3C(C)(C(=O)O)CCCC3(C)C2CC1` (stereo not given) (tested in a mixture with another compound), for which the growth inhibition is 85% (active).

Turning to `ClCC1CSC2(CCCCC2)O1` (stereo not given), the growth inhibition is 32%.

Take `Oc1cccc2ccc(SSc3ccc4cccc(O)c4n3)nc12`: the growth inhibition is 87% (active).

The values are drawn from PubChem BioAssay (NCI).
